# Assay results reported in paper PMC5540273 (PLoS ONE, 2017).
# What was measured:
# Conditions in all cases: concentration: 1 μM, replicates: in singlicate; n = 1
# PIP5K1A = system: PIP5K1A
# PIP5K1C = system: PIP5K1C
# PIP5K2B = system: PIP5K2B
# PIP5K2C = system: T1, PIP5K2C
# T1 construct: gene PIP4K2C
# PKAC-alpha = system: T2, PKAC-alpha
# T2 construct: gene PRKACA
# PKAC-beta = system: T3, PKAC-beta
# T3 construct: gene PRKACB
# PKMYT1 = system: PKMYT1
# PKN1 = system: PKN1
# PKN2 = system: PKN2
# PLK1 = system: PLK1
# PLK2 = system: PLK2
# PLK3 = system: PLK3
# PLK4 = system: PLK4
# PRKCD = system: PRKCD
# PRKCE = system: PRKCE
# PRKCH = system: PRKCH
# PRKCI = system: PRKCI
# PRKCQ = system: PRKCQ
# PRKD1 = system: PRKD1
# PRKD2 = system: PRKD2
# 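Further: KINOMEscan kinase panel screen.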
Structure (SMILES),%Inh (PIP5K1A),%Inh (PIP5K1C),%Inh (PIP5K2B),%Inh (PIP5K2C),%Inh (PKAC-alpha),%Inh (PKAC-beta),%Inh (PKMYT1),%Inh (PKN1),%Inh (PKN2),%Inh (PLK1),%Inh (PLK2),%Inh (PLK3),%Inh (PLK4),%Inh (PRKCD),%Inh (PRKCE),%Inh (PRKCH),%Inh (PRKCI),%Inh (PRKCQ),%Inh (PRKD1),%Inh (PRKD2)
COc1cc(Nc2nccc(-c3c(-c4cccc(NC(=O)c5c(F)cccc5F)c4)nn4ncccc34)n2)cc(OC)c1OC [GSK327238],0%,19%,20%,93.9%,44%,47%,8%,62%,13%,12%,68%,92.7%,44%,79%,14%,67%,9%,90.2%,6%,14%
COc1ccc(-c2coc3ccc(-c4nnc(SCc5ccc(OC)c(C(F)(F)F)c5)o4)cc23)cc1,0%,0%,4%,0%,15%,3%,17%,24%,3%,0%,15%,14%,8%,9%,0%,0%,0%,0%,0%,0%
Cl.Cl.NCC(C(=O)Nc1cc(Br)c(-c2ccnc3[nH]ccc23)s1)c1ccccc1 (stereo not drawn) [GSK1269851],55%,38%,74%,1%,97.2%,93.6%,0%,100%,15%,0%,16%,2%,0%,70%,58%,63%,26%,73%,0%,0%
c1ccc(-c2n[nH]cc2Nc2ccnc3ccccc23)nc1 [GW694077],10%,73%,54%,72%,0%,0%,0%,7%,0%,0%,0%,0%,48%,0%,22%,0%,48%,0%,91.8%,96.2%
Cc1occc1-c1ncc(OC[C@@H](N)Cc2c[nH]c3ccccc23)cc1-c1ccc2[nH]nc(C)c2c1.O=C(O)C(F)(F)F [GSK682037],75%,19%,40%,0%,99.8%,99.5%,7%,28%,64%,0%,0%,0%,0%,100%,99.8%,97.5%,28%,97.7%,90%,99.6%
CN(C)S(=O)(=O)c1cc(-c2ccc3nccc(-c4cccc(S(N)(=O)=O)c4)c3c2)cnc1N [GSK1669921],0%,36%,21%,85%,3%,10%,0%,57%,0%,33%,2%,0%,0%,0%,15%,29%,7%,10%,0%,0%
O=C(Nc1n[nH]c2cc(-c3ccoc3)ccc12)C1CC1 [SB-738481],28%,0%,18%,0%,0%,2%,0%,0%,22%,3%,3%,12%,10%,4%,12%,0%,0%,0%,0%,0%
Nc1ncc(-c2cccnc2)c2scc(-c3ccc4c(c3)CCN4C(=O)Cc3ccccc3)c12 [GSK683281],0%,17%,19%,0%,31%,13%,13%,30%,18%,5%,0%,0%,15%,25%,0%,33%,33%,14%,23%,73%
CN(C)Cc1ccc(-c2ccc3c(Nc4ccc(Oc5ccccn5)cc4)ccnc3c2)o1 [GW567148],33%,18%,0%,49%,0%,0%,0%,0%,0%,0%,0%,0%,37%,0%,0%,7%,0%,0%,0%,4%
O=C(Nc1ccccc1F)NC1CCN(c2ccnc(Nc3ccc(F)cc3)n2)CC1 [GSK1379800],1%,47%,12%,23%,0%,0%,7%,0%,0%,0%,0%,0%,0%,0%,2%,0%,18%,0%,0%,2%
Cc1ccc(C(=O)Nc2ccc(Nc3ccnc4cc(-c5nccs5)ccc34)cc2O)cc1.Cl [GW494702],0%,9%,0%,28%,0%,0%,0%,0%,0%,1%,0%,0%,98.4%,0%,16%,5%,2%,13%,0%,2%
c1ccc(-c2cnc3nccnn23)cc1 [AH20685],0%,24%,13%,0%,0%,0%,0%,7%,0%,0%,0%,0%,0%,0%,0%,4%,3%,0%,0%,0%
O=C(Nc1cccc(-c2nn3ccccc3c2-c2ccnc(Nc3cccc(F)c3)n2)c1)c1c(F)ccc(F)c1Cl [GSK357952],0%,7%,8%,0%,13%,18%,5%,17%,0%,0%,0%,2%,0%,8%,0%,31%,0%,38%,21%,0%
COC(=O)Nc1nc2cc(Oc3ccc(NC(=O)Nc4cc(C(F)(F)F)ccc4F)cn3)ccc2[nH]1.Cl.Cl [GW681170],9%,61%,12%,19%,0%,0%,5%,15%,15%,0%,0%,0%,55%,0%,12%,14%,26%,0%,0%,9%
COc1cccc(C(=O)Nc2cccc(Oc3ccc4nc(NC(=O)C5CC5)cn4n3)c2)c1,0%,10%,0%,28%,6%,47%,0%,0%,4%,0%,0%,14%,5%,25%,0%,0%,40%,0%,0%,44%
Cl.NC(=O)c1cccc(Nc2nccc(Nc3ccc(Oc4c(Cl)cccc4Cl)c(Cl)c3)n2)c1 [GW659009],0%,19%,97.4%,64%,0%,0%,0%,59%,0%,0%,0%,30%,0%,0%,0%,0%,0%,0%,0%,0%
COc1ccc(CNC(=O)NC2CCN(c3ccnc(Nc4ccc(F)cc4)n3)CC2)cc1 [GSK1379788],5%,57%,4%,9%,0%,0%,0%,0%,0%,0%,0%,0%,0%,0%,0%,0%,0%,0%,5%,6%
COC(=O)Nc1nc2ccc(Oc3ccc(NC(=O)Nc4cc(C(F)(F)F)ccc4F)cc3)cc2n1C.Cl [GW692089],74%,61%,22%,41%,0%,0%,0%,0%,11%,0%,0%,30%,0%,0%,20%,0%,4%,0%,0%,10%
